The results in this text go back to PubChem BioAssay (NCATS).

Records with an inconclusive call do not appear. The source made the active and inactive calls. Calls come from the whole dose curve; as a rule, active = well fitted cell-killing curve with a large enough effect; inconclusive = small, poorly fitted or top-dose-only effect; inactive = flat fitted curve, though single readings scatter.
Potency is the fitted concentration of half-maximal effect.

A short description of the experiment: Quantitative highthroughput screen to assess conditional lethalithy of P12 Ichikawa cells grown in Human Plasma-Like Medium with dialyzed fetal bovine serum (HPLM+ds) (AID 1963879). Note: nearly all actives have a fitted effect of over 35% in size. The following applies: ATP luminescence, 48 h; Potency: viability; series mostly up to 45.8 µM. In outline: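 Each medium arm—HPLM with 10% dialyzed FBS, or RPMI1640 with 5 mM glucose and 10% untreated or dialyzed FBS—was screened against an 11-point, 3-fold compound titration for 48 h at 37 °C, with CellTiter-Glo luminescence as endpoint.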
Turning to `COc1cc2nc(N3CCN(C(=O)c4ccco4)CC3)nc(N)c2cc1OC`, the Potency is 16.6 µM (active).

Take `CN(C)c1ccc(-c2nc3ncc(Cl)c(N4CCN(CC(=O)Nc5nccs5)CC4)c3[nH]2)cc1`: the Potency entry was “inactive”. Turning to `CC(C)(C)NC(=O)Nc1cccc(Nc2ncc(F)c(NC(C)(C)CO)n2)c1`, the Potency is 8.33 µM (active). Then `Cc1cccc(Nc2nc(N[C@@H]3CCCC[C@H]3N)ncc2C(N)=O)c1`, with 1.32 µM (active). Regarding `O=C(CN1C(=O)C2(CCCC2)NC[C@H]1c1cc(F)cc(F)c1)Nc1ccc2c(c1)C[C@@]1(C2)C(=O)Nc2ncccc21`, the Potency entry was “inactive”.

With `Cc1cccc2c1CC[C@H](CN1CCC(c3c(Cl)cccc3Cl)CC1)C[C@@H]2O`, the Potency entry is “inactive”.

As for `c1nc2nc(Nc3ccc(N4CCOCC4)cc3)nc(NC3CCCCC3)c2[nH]1`, the Potency is 3.32 µM (active).

For `O=C(Nc1nnc(-c2ccco2)o1)c1cc(-c2ccccc2)nc2ccccc12`, the Potency is 4.69 µM (active). To `COc1cc2ncnc(Nc3cccc(Cl)c3)c2cc1OC` belongs 4.69 µM (active); to `CC[C@@]1(O)C[C@H](O[C@H]2C[C@H](N(C)C)[C@H](O[C@H]3C[C@H](O)[C@H](O[C@H]4CCC(=O)[C@H](C)O4)[C@H](C)O3)[C@H](C)O2)c2c(cc3c(c2O)C(=O)c2c(O)cccc2C3=O)[C@@H]1C(=O)OC`, “inactive”. For `O=C(Nc1cccnc1)N1CCC(Cc2cccc(Oc3ccc(C(F)(F)F)cn3)c2)CC1`, the Potency was 8.33 µM (active).
